This is an account of results in PubChem BioAssay (NCATS).

Where “and” joins values, the source holds several entries; their conditions need not be identical. Equal values may be shown once. Inconclusive results are not listed. Some structures have more than one record in an assay (separate samples or runs), and their calls can disagree. A number with no mark means an inactive call. Calls of active or inactive are those of the source. Calls follow the shape of the dose curve; as a rule, active = well fitted inhibition curve with a large enough effect; inconclusive = small, poorly fitted or top-dose-only effect; inactive = flat fitted curve, though single readings scatter.

One test relates to CRL-7250. The experiment in a line: Cytotoxic Profiling of Annotated Libraries Using Quantitative High-Throughput Screening (AID 1296008). Also: potency is read from the fitted curve at half-maximal effect. As to max response: % is scaled to controls: 0 for no effect and ±100 for the full control effect. Particulars: Five cell lines viability, CellTiter-Glo ATP luminescence, 48-72 h; max response: active compounds read low. The method, boiled down:
(§1)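 Compounds were pin-transferred onto cells and incubated 48 or 72 hr at 37 degree Celsius, 95% humidity. CellTiter-Glo was added, plates sat 10 min at room temperature, then ATP-coupled luminescence was imaged as the viability read-out.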
Background: ATP-based viability assays read luminescence as a measure of living cells.

The test system of the next test is KB-3-1. Described as above. As to conditions: Five cell lines viability, CellTiter-Glo ATP luminescence, 48-72 h; max response: active compounds read low. The method, boiled down:
as §1

A further test deals with NIH3T3. The test is described as above. As to conditions: Five cell lines viability, CellTiter-Glo ATP luminescence, 48-72 h; max response: active compounds read low. The method in brief: as §1
The test system of the next test is HEK293. Described as above. As to conditions: Five cell lines viability, CellTiter-Glo ATP luminescence, 48-72 h; max response: active compounds read low. The method, boiled down: as §1
The next test concerns HaCat. Described as above. Particulars: Five cell lines viability, CellTiter-Glo ATP luminescence, 48-72 h; max response: active compounds read low. The method in brief:
as §1

The subject of the next test is TAB113. The experiment in a line: qHTS profiling for inhibitors of Plasmodium falciparum proliferation (AID 504749).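 Also: 0% = DMSO vehicle and full inhibition = artemisinin control.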 As to conditions: P. falciparum in erythrocytes, SYBR Green DNA, 72 h; series mostly up to 28.7 µM. The method, boiled down:
(§2)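 P. falciparum-infected erythrocytes (0.3% parasitemia, 2.5% hematocrit final) were exposed to compounds for 72 h at 37 C in 5% CO2, then lysed with SYBR Green buffer overnight at room temperature; parasite DNA fluorescence was normalized to artemisinin and DMSO controls.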
(qHTS replaces the single test concentration by a dilution series.)

A further test deals with TAB165. Described as above. As to conditions: P. falciparum in erythrocytes, SYBR Green DNA, 72 h; series mostly up to 28.7 µM. The method, boiled down: as §2
Another test relates to W2. Described as above. Particulars: P. falciparum in erythrocytes, SYBR Green DNA, 72 h; series mostly up to 28.7 µM. The method, boiled down:
as §2

For the next test, the system named is HEK293T. The experiment in a line: qHTS assay to identify novel small-molecules to repurpose for Merkel cell carcinoma treatment (AID 1296009). As to conditions: MCC and control cell lines, CellTiter-Glo viability, 72 h; series mostly up to 44.8 µM. The method, boiled down: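 Cells exposed to NPC (8-point) and MIPE (11-point) compound dilutions for 72 hr at 37 degree celsius; viability read by CellTiter-Glo luminescence, normalized to no-cell and DMSO in-plate controls.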
Also: nearly all actives have a fitted effect of over 60% in size.

For the compound `CN(C)CCN1C(=O)c2cccc3cc(N)cc(c23)C1=O`, the Potency is 10.5 µM (active) in the test with CRL-7250, 16.6 µM (active) in the test with KB-3-1 and 3.32 µM (active) with NIH3T3.
Take `C[C@@H](Cc1cc2c(c(C(N)=O)c1)N(CCCO)CC2)NCCOc1ccccc1OCC(F)(F)F`: the Potency in the test with CRL-7250 is 20.6 µM (active). Also, in the test on KB-3-1, the max response is -7.67%.
Regarding `Cc1noc(-c2ccc(CSCCC(=O)O)cc2)c1NC(=O)OC(C)c1ccccc1Cl` (stereo not given), the max response in the test on HEK293 is -6.98%; in the test with HaCat, -23.2%. In addition, in the test with KB-3-1, the outcome was inactive.
With `CC(C)NC[C@@H](C(=O)N1CCN(c2ncnc3c2[C@H](C)C[C@H]3O)CC1)c1ccc(Cl)cc1`, the values for the Potency in the test with HEK293 and in the test with HaCat were 0.209 µM (active) and 4.18 µM (active), respectively.
Take `C#C[C@]1(O)CC[C@@H]2[C@@H]3CCc4cc(O)ccc4[C@H]3CC[C@@]21C`: the max response with CRL-7250 was -14.3%; with NIH3T3, -5.15%. For the same compound, in the test with KB-3-1, the Potency was 20.9 µM (active).
As for `Cc1cnc(Nc2ccc(N3CCN(C)CC3)cc2)nc1Nc1cccc(S(=O)(=O)NC(C)(C)C)c1`, the Potency was 1.48 µM (active) with CRL-7250, 0.296 µM (active) with HaCat and 4.18 µM (active) in the test on NIH3T3.
`COc1ccc(S(=O)(=O)Nc2cc(-c3c(O)ccc4ccccc34)c(O)c3ccccc23)cc1`: the max response with CRL-7250 was -21.5%; in the test on HaCat, -11.6%. Besides, the result in the test with NIH3T3 was inactive.
Turning to `OCC(O)C(O)C(O)CO` (stereo not given), the Potency result in the test on TAB113, with TAB165 and with W2 was “inactive” throughout. For the same compound, the max response in the test with CRL-7250 is -10.5%; in the test with HaCat it was -1.15%; in the test with KB-3-1, -4.24%; in the test on NIH3T3, 2.68%.
With `N[C@H]1CN(c2c(F)cc3c(=O)c(C(=O)O)cn(C4C[C@@H]4F)c3c2Cl)CC12CC2` (stereo not given in full), the max response was -23.8% with CRL-7250 and -14.1% in the test with KB-3-1. Besides, the compound was classed as inactive with NIH3T3.
Take `O=C(Nc1cc2cc[nH]c2cn1)c1ccccc1`: the Potency in the test on CRL-7250 was 18.7 µM (active); in the test with NIH3T3 it was 13.2 µM (active).
Take `Cc1[nH]c(C=C2C(=O)Nc3ccccc32)c(C)c1CCC(=O)O`: the Potency with HEK293 is 4.18 µM (active); in the test with NIH3T3, 1.48 µM (active). The figures for the max response in the test on HaCat and in the test with KB-3-1 were 0.623% and 3.92%, respectively.
`O=C1NCCc2[nH]c(-c3ccncc3)cc21`: the Potency was 7.43 µM (active) with CRL-7250 and 23.5 µM (active) in the test on NIH3T3.
With `COc1ccc(Nc2cc(-c3cnc(N)nc3)nc(N3CCOCC3)n2)cn1`, the Potency in the test with HEK293 was 1.87 µM (active); in the test on HaCat, 2.64 µM (active); in the test with KB-3-1 it was 2.96 µM (active); in the test with NIH3T3, 3.32 µM (active).
`N#Cc1c(C2CCNCC2)cc(-c2c(O)cccc2OCC2CC2)nc1N`: the Potency with HEK293 is 20.9 µM (active). Besides, the figures for the max response in the test with HaCat, in the test with KB-3-1 and in the test with NIH3T3 were -15.5%, -14.2% and -27%, respectively.
As to `NC(=O)Nc1sc(-c2ccc(F)cc2)cc1C(N)=O`, the Potency is 13.2 µM (active) in the test on HEK293, 10.5 µM (active) in the test on HaCat and 9.35 µM (active) in the test on KB-3-1.
For `CCN(CC)CCNC(=O)c1c(C)[nH]c(C=C2C(=O)Nc3ccc(F)cc32)c1C`, the values for the Potency in the test on CRL-7250 and in the test with KB-3-1 were 0.34 µM (active) and 2.15 µM (active), respectively.
Take `C[C@H]1COc2c(N3CCN(C)CC3)c(F)cc3c(=O)c(C(=O)O)cn1c23`: the max response in the test on CRL-7250 is -8.35%; in the test with KB-3-1, 6.8%. The compound was called inactive in the test on NIH3T3.
On to `COc1cc(C)c(Sc2cnc(NC(=O)c3ccc(CNC(C)C(C)(C)C)cc3)s2)cc1C(=O)N1CCN(C(C)=O)CC1` (stereo not given), for which the Potency is 14.8 µM (active) with HEK293, 26.4 µM (active) in the test on HaCat and 11.8 µM (active) in the test on KB-3-1.
With `CCOC(=O)[C@H](CCc1ccccc1)N[C@@H](C)C(=O)N1[C@@H](C(=O)O)C[C@H]2CCC[C@@H]21`, the Potency with HEK293 is 18.7 µM (active); with HaCat, 37.2 µM (active).
Regarding `Cn1cc(-c2ccc3ncc(Cc4ccc5ncccc5c4)n3n2)cn1`, the max response with HEK293 is 4.11%; in the test on HaCat, -43.1%; with KB-3-1, 8.56% and 1.39%. Also, the Potency in the test with HaCat is 20.6 µM (active).
With `COC(=O)[C@H](CCCN=C(N)N)NS(=O)(=O)c1ccc(C)cc1`, the compound was called inactive in the test on CRL-7250. In addition, the max response is 0.0008% in the test with HaCat, -0.67% with KB-3-1 and 2.63% in the test on NIH3T3. The Potency entry in the test on HEK293T was “inactive”.
For the compound `COc1ccc2c(c1OC)C(=O)OC2[C@H]1c2c(cc3c(c2OC)OCO3)CCN1C` (stereo not given in full), the Potency result in the test with TAB113, with TAB165 and in the test on W2 was “inactive” throughout. Moreover, the Potency is 0.833 µM (active) in the test with CRL-7250, 10.5 µM (active) with HaCat, 0.118 µM (active) in the test with KB-3-1 and 1.05 µM (active) with NIH3T3.
Consider `CC(=O)NCC(=O)N1[C@H]2CC[C@H]1c1cc(Nc3ncc(C(F)(F)F)c(NC4CCC4)n3)ccc12`, for which the Potency in the test on HEK293 was 5.26 µM (active); in the test with HaCat it was 0.132 µM (active); in the test on KB-3-1, 1.66 µM (active); in the test with NIH3T3, 1.32 µM (active).
With `C[C@]12CCC(=O)C=C1[C@@H]1CC1[C@H]1[C@H]3[C@@H]4C[C@H]4[C@@]4(CCC(=O)O4)[C@@]3(C)CC[C@H]12` (stereo not given in full), the max response with CRL-7250 was 3.77%; in the test with HaCat, -9.69%. Besides, the compound was called inactive in the test on NIH3T3.
As for `CC(C)(O)CC[C@@H](O)[C@](C)(O)[C@H]1CC[C@@]2(O)C3=CC(=O)[C@@H]4C[C@@H](O)[C@@H](O)C[C@]4(C)[C@@H]3CC[C@]12C`, the max response in the test with HEK293 was -3.79%; in the test on HaCat it was -11.3%; with KB-3-1 it was -6.66%; with NIH3T3, 0.822%.
